Test results from PubChem BioAssay (NCI).
This is part of a sample that, as a whole, favours compounds with a hit. Of some 79,000 tested, about 15% had one in any assay. Cut-off read from the data, not from the text of the source: active = growth inhibition above about 70%; inactive = the rest.

Tests used:
[1] = NCI Yeast Anticancer Drug Screen. Data for the rad50 strain (AID 155);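 note: 0% = growth of vehicle-only cultures of the same strain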; conditions: S. cerevisiae rad50 strain growth inhibition; at 50.0 µM; stronger effect = higher value
Method in brief: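 Genetically altered yeast (DNA repair pathway); compound treatment; growth inhibition vs vehicle ctrl.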

[2] = NCI Yeast Anticancer Drug Screen. Data for the mec2-1 strain (AID 157); conditions: S. cerevisiae mec2-1 strain, at 50.0 µM, stronger effect = higher value
Method in brief: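 Strain: mec2-1 (DNA repair/cell cycle alteration). Compound exposure, then growth measured; inhibition expressed relative to vehicle.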

[3] = NCI Yeast Anticancer Drug Screen. Data for the sgs1 mgt1 strain (AID 161);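 note: 0% = growth of cultures given vehicle only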; conditions: S. cerevisiae sgs1 mgt1 strain, at 50.0 µM, stronger effect = higher value
Method in brief: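 Genetically altered yeast, compound exposure, growth inhibition relative to vehicle.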

[4] = NCI Yeast Anticancer Drug Screen. Data for the cln2 rad14 strain (AID 165);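 note: 0% = growth equal to vehicle treated cultures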; conditions: S. cerevisiae cln2 rad14 strain, at 50.0 µM, stronger effect = higher value
Method in brief: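 Compounds are applied to the cln2 rad14 yeast strain, and growth is then compared with that of vehicle-treated cultures to give inhibition.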

[5] = NCI Yeast Anticancer Drug Screen. Data for the bub3 strain (AID 167); conditions: S. cerevisiae bub3 mutant strain, at 50.0 µM, stronger effect = higher value
Method in brief: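 Yeast carrying a defined mutation is treated with each compound, and growth is compared with that of vehicle-exposed cells to give inhibition.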

[6] = NCI Yeast Anticancer Drug Screen. Data for the mlh1 rad18 strain (AID 175); conditions: S. cerevisiae mlh1 rad18 strain growth inhibition; at 50.0 µM; stronger effect = higher value
Method in brief: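 Read-out is yeast growth inhibition, calculated against vehicle-only controls. The compound was applied to a strain engineered with DNA damage repair alterations.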

Measured: growth inhibition

CC1=C(C)CN(CCC(=O)O)C(C(N)=O)C1 (stereo unspecified)
inactive: [1] -11.9% | [2] -2.3% | [3] -3.8% | [4] 17.5% | [5] 18.5% | [6] -10.1%

CCCCN(CCCC)C(=Nc1ccccc1)N(CCCC)CCCC
inactive: [1] -13.2% | [2] -3.4% | [3] -23.8% | [4] 10% | [5] -38.9% | [6] -15.3%

CCOC(=O)Nc1ccc(Cl)cc1Cl
inactive: [1] -16.3% | [2] -8.2% | [3] -4.7% | [4] -16.7% | [5] -8.75% | [6] 1.15%

CSCCC(Nc1ncnc2nc[nH]c12)C(=O)O (stereo unspecified)
inactive: [1] -9.7% | [2] 3.05% | [3] 3.6% | [4] -12.7% | [5] 0.9% | [6] -9.5%

Nc1nc2c(C(=O)N3CCCC3)nnn2c2cccc(Cl)c12
inactive: [1] -4.45% | [2] -11.7% | [3] 17% | [4] 18.3% | [5] 9.9% | [6] 0.05%

CCCNCC(O)c1cc(C(F)(F)F)nc2c(C(F)(F)F)cccc12 (stereo unspecified)
inactive: [1] 29.4% | [2] -0.15% | [3] 2.25% | [4] -25.4% | [5] 0.6% | [6] 19.1%

O=C1Oc2cc3c(c4cccc1c24)OCN(c1ccc(Cl)cc1)C3
inactive: [1] 38.6% | [2] 29.9% | [3] 53.1% | [4] 33% | [5] 33% | [6] 37.5%

Cc1cccn(C(=O)c2ccccc2)c1=N
inactive: [1] -8.2% | [2] 4.1% | [3] 1.35% | [4] -41.7% | [5] -16.9% | [6] 29.3%

CCC(C)(C)c1ccc(OCCOc2ccc(C(=O)O)cc2[N+](=O)[O-])cc1
inactive: [1] -4.1% | [2] 12.2% | [3] -3.9% | [4] -17.6% | [5] -6.6% | [6] -20.1%

COc1ccc([N+](=O)[O-])c2c(NCCC[N+](C)(C)[O-])c3ccccc3nc12
inactive: [1] 24.9% | [2] -13.3% | [3] 3.05% | [4] -46.8% | [5] -19.2% | [6] 19.7%

c1cc2c3c(c1)ccc1cccc(c13)CC2
inactive: [1] 4.45% | [2] -34.1% | [3] 3.3% | [4] 1.5% | [5] -22.8% | [6] 13.9%

O=C(O)c1ccccc1-c1ccccc1C(=O)Nc1ccc2c(c1)[nH]c(=O)c1ccccc12
inactive: [1] -13.8% | [2] -3.85% | [3] -21.8% | [4] 46.9% | [5] -15.8% | [6] -22.3%

CCOC(=O)CC[C@@H](NC(=O)c1ccc(NCc2ccc3nc(OC)c(OC)nc3c2)cc1)C(=O)OCC
inactive: [1] 2.7% | [2] -10.2% | [3] -4.15% | [4] -9.55% | [5] 15.8% | [6] -13.4%

O=N[C@@H]1CCC[C@H](Cl)C1
inactive: [1] 3.95% | [2] -6.65% | [3] -0.1% | [4] 17.2% | [5] 5.75% | [6] 15.6%

CC(=O)c1ccc2c(Br)ccc3c2c1CC3
inactive: [1] 12.3% | [2] 10.3% | [3] 4.25% | [4] 10.4% | [5] 16.1% | [6] 9.55%

O=C1C[CH]([Ge](=[O])[O][Ge](=[O])[CH]2CC(=O)NC(=O)N2)NC(=O)N1 (stereo unspecified)
inactive: [1] 43.9% | [2] 18.2% | [3] 25.1% | [4] 16.6% | [5] -5.3% | [6] 22.1%

N#CC1(OC2OC(CO)C(O)C(O)C2O)C=CCC1 (stereo unspecified)
inactive: [1] 8.1% | [2] -33% | [3] 4.45% | [4] -7.45% | [5] -12.9% | [6] -3.05%

C=C1SC(=Nc2c(C)cccc2Cl)N(C(=O)c2sc3ccccc3c2Cl)C12CCCCC2
inactive: [1] 8.05% | [2] -16% | [3] 2.3% | [4] 5.6% | [5] 8.85% | [6] 8.75%

N=S(c1ccccc1)c1ccccc1[N+](=O)[O-] (stereo unspecified)
inactive: [1] 16.2% | [2] -6.65% | [3] 18.6% | [4] 11.8% | [5] 4.35% | [6] -3.45%

ClCC1CCC(CCl)CC1 (stereo unspecified)
inactive: [1] -31.6% | [2] -18.4% | [3] -15.2% | [4] -5.95% | [5] -21.7% | [6] -16.1%

CNC(=O)CNC(=O)C(Cc1ccc(NC(=O)CCCCC(C)=O)cc1)NC(=O)C(CCC(=O)OCc1ccccc1)NC(=O)OC(C)(C)C (stereo unspecified)
inactive: [1] -19.6% | [2] -23.6% | [3] -26.1% | [4] 0% | [5] -30.1% | [6] -17.1%

CCOC(=O)C(=CC(C)(C)C)C(=O)OCC
inactive: [1] 3.9% | [2] 19.1% | [3] 2.8% | [4] 14.8% | [5] 21.1% | [6] 10%

COC(=O)c1cc2c(n1S(=O)(=O)c1ccc(C)cc1)C(=O)C(=O)c1[nH]cc(C(=O)OCc3ccccc3)c1-2
inactive: [1] 0.6% | [2] 3.7% | [3] 20.6% | [4] 8.9% | [5] 14% | [6] 13.5%

Cc1cc(C)c2nc3c(c(C(O)C4CCCCN4)c2c1)CC/C3=C\c1ccc(Cl)cc1 (stereo unspecified)
inactive: [1] -28.8% | [2] -22.4% | [3] 16.9% | [4] -7.75% | [5] -23.9% | [6] -4.75%

COc1nc(NC2OCC(O)C(O)C2O)c(Br)c(=O)n1C (stereo unspecified)
inactive: [1] 4.9% | [2] -10.4% | [3] 14.2% | [4] 11.8% | [5] 17.5% | [6] 13%

COc1cc(N)c2c(c1)SC(c1ccccc1)C(=O)N2 (stereo unspecified)
inactive: [1] -23.6% | [2] 4.25% | [3] 1% | [4] 14.1% | [5] 32.6% | [6] 15.7%

O=c1[nH]cc(COCCO)c(=O)[nH]1
inactive: [1] -20.1% | [2] -2.8% | [3] -19.4% | [4] 7.4% | [5] -18% | [6] 7.2%

CN(C)CCCNCc1c[nH]c(=O)[nH]c1=O
inactive: [1] -4.75% | [2] 6.55% | [3] -9.9% | [4] -7.4% | [5] -4.85% | [6] -25.9%

CC(C)C1CSC2N1C(=O)C2(OCc1ccccc1)C1CC1 (stereo unspecified)
inactive: [1] 3.3% | [2] -22.4% | [3] -3.2% | [4] -16.2% | [5] -20.1% | [6] 9.1%

O=P(c1ccccc1)(c1ccccc1)c1ccccc1OCCCO
inactive: [1] 8.3% | [2] 3.2% | [3] 4.35% | [4] 24.8% | [5] 4.4% | [6] 3.15%

CN(C)CCN1CC2C3CCCCC3=C3CCCCC3C2C1 (stereo unspecified)
inactive: [1] -0.45% | [2] 10.1% | [3] 31.9% | [4] -24.4% | [5] 23.8% | [6] 37.9%

O=[N+]([O-])c1ccc(/C=N\N=C\c2ccco2)cc1
inactive: [1] 1.85% | [2] 16.8% | [3] -4.35% | [4] -50.1% | [5] -9.9% | [6] 4.95%

CCC(C)(C1CCC(=O)CC1)C1CCC(=O)CC1
inactive: [1] 33.6% | [2] -5.75% | [3] -0.7% | [4] -7% | [5] -0.75% | [6] 7.85%

O=c1[nH]c2cc(Cl)ccc2nc1/C(=N/Nc1ccccc1)C(O)c1ccco1 (stereo unspecified)
inactive: [1] 19.4% | [2] -15.7% | [3] -4.8% | [4] 5.85% | [5] 7.65% | [6] -54.4%

CCC1=C(C)/C(=C/c2[nH]c(C)cc2C)N=C1C
inactive: [1] 5.5% | [2] 0.95% | [3] 3.65% | [4] -54.6% | [5] 0.25% | [6] 12.2%

C/C(=C\c1ccc(F)cc1)C(=O)O
inactive: [1] 20.2% | [2] -0.95% | [3] 0% | [4] 11.2% | [5] 14.9% | [6] 13.8%

CSc1ncc(CO)c(Nc2ccccc2Cl)n1
inactive: [1] 2.8% | [2] 14.4% | [3] -19.4% | [4] -14% | [5] 12.3% | [6] 1.55%

CCOC(=O)C(Cc1ccccc1C)(NC(C)=O)C(=O)OCC
inactive: [1] 6.65% | [2] -0.25% | [3] 7.35% | [4] 4.1% | [5] 1.4% | [6] -11.2%

Cc1cccc(C)c1NC(=S)N(CCC#N)Cc1ccccc1
inactive: [1] 6.8% | [2] 1.45% | [3] 1.9% | [4] -4.55% | [5] 12.3% | [6] -11.1%

C=CCOC(=O)c1cccc(C(=O)OCC=C)c1
inactive: [1] 12.6% | [2] 23.4% | [3] 40.2% | [4] 19.1% | [5] 34.5% | [6] 33.8%

CCCCOC(=O)NC(=O)c1cn(CCCOC(=O)CCCCCCCCC(=O)OCCCn2cc(C(=O)NC(=O)OCCCC)c(=O)n(C)c2=O)c(=O)n(C)c1=O
inactive: [1] -3.9% | [2] -10.9% | [3] -10.7% | [4] 12.2% | [5] 14.3% | [6] -5.55%
